Screening results deposited in PubChem BioAssay by National Center for Advancing Translational Sciences (NCATS).
BLM helicase inh: qHTS Assay for Inhibitors of Bloom's syndrome helicase (BLM); hit rate 0.2% among 350,000; AID 2528, 2010; Potency, µM (highest dose often 56.1 µM), most hits filed as inhibitors; RecQ-like DNA helicase BLM (Homo sapiens), P54132; recombinant BLM DNA unwinding, fluorescence dequenching; also: nearly all actives have a fitted effect of over 35% in size
ERG Ets-DNA blk: qHTS for Small Molecule Inhibitors of the ERG Ets/DNA interaction; fluorescence polarization, His-ERG Ets domain / labelled DNA; Potency, µM (top dose mostly 76.9 µM), actives largely listed as inhibitors; hit rate 0.028% among 370,000; AID 624246, 2012; active = well fitted inhibition curve with a large enough effect in the polarisation, with a control signal flat; inconclusive = small, poorly fitted or top-dose-only effect, or effect the other way, or a change in a side signal; inactive = no such curve, though single readings can be large or run the other way; the % refers to the polarisation;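 also: polarization taken with two DNA probes labelled with fluorescein and Texas red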
Target sequence (P11308 whole entry, looked up, the tested form may be a part): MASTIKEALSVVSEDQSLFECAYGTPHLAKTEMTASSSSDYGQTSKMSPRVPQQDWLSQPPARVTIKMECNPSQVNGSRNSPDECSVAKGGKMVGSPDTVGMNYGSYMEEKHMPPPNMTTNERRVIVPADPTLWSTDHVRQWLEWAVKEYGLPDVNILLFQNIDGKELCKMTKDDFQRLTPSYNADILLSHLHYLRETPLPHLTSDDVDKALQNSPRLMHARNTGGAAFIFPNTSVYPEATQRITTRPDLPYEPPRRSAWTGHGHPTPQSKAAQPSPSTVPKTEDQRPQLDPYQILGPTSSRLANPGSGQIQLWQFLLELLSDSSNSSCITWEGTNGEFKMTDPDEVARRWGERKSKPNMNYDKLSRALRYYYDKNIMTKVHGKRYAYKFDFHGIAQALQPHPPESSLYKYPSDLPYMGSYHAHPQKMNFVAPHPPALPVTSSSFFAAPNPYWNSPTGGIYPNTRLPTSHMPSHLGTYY
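His-tagged ERG Ets domain (1 uM in the protein solution; 300mM KCl, 50mM Tris-HCl, 1mM EDTA, 1mM DTT, pH 7.5) received compound, then a probe mix of 5 nM fluorescein-DNA and 100nM Texas-615-DNA. Fluorescence polarization was read for both dyes.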
RGS12 GoLoco inh: qHTS Assay for Inhibitors of RGS12 GoLoco Motif Activity (Red Fluorophore); Guanine nucleotide-binding protein G(i) subunit alpha-1 (Homo sapiens), P63096; Gai1:RGS12 GoLoco peptide FP, rhodamine, 10 min; Potency, µM (doses to about 61.6 µM), hits mostly inhibitors; hit rate 0.44% among 230,000; active = well fitted inhibition curve with a large enough effect, not every such curve was filed as active; inactive = no such curve, though single readings can be large or run the other way; also: nearly all actives have a fitted effect of over 30% in size
RECQ1 inh-1: qHTS Assay for Inhibitors of RecQ-Like Dna Helicase 1 (RECQ1). RECQ1 DNA unwinding, red fluorescence kinetic read. AID 2549, 2010. hit rate 0.54% among 240,000. ATP-dependent DNA helicase Q1 (Homo sapiens), P46063. Potency, µM (highest dose often 57.3 µM), usual class: inhibitors; also: nearly all actives have a fitted effect of over 30% in size
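50 nM RECQ1T1 preincubated 15 min with compound in Tris pH 8.0 buffer with MgCl2, DTT, Tween-20 and 2.5 ug/ml poly(dI-dC); started with 200 nM TAMRA/BHQ-2 forked duplex and 2 mM ATP. Unwinding read as fluorescence (525/598 nm), two reads 2 h apart.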
TRb SRC2 PPI: qHTS for Inhibitors of the Interaction of Thyroid Hormone Receptor and Steroid Receptor Coregulator 2. hit rate 0.065% among 280,000. TRbeta-SRC2 peptide binding, fluorescence polarization; receptor liganded with 1 µM T3. Thyroid hormone receptor beta (Homo sapiens), P10828. AID 1469, 2008. Potency, µM (series often up to 106 µM), most hits filed as inhibitors; also: nearly all actives have a fitted effect of over 50% in size
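Compounds were added to 0.6 uM TRb ligand-binding domain and 20 nM Texas Red-labeled SRC2 peptide in Tris buffer containing 1 uM T3, incubated 5 hr at ambient temperature, then read by fluorescence polarization.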
TexasRed fluor: Total Fluorescence Counterscreen for Inhibitors of the Interaction of Thyroid Hormone Receptor and Steroid Receptor Coregulator 2; TRb/SRC2 Texas Red total fluorescence interference; Potency, µM (titrated, usually from 106 µM); hit rate 0.29% among 280,000; AID 1479, 2009; active = well fitted curve in either direction with a large enough effect; inconclusive = small, poorly fitted or top-dose-only effect
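Flags fluorescent or light-absorbing compounds by total fluorescence, S + 2P, at 555 nm excitation and 632 nm emission. Mixture: 20 nM Texas Red SRC2 peptide, 0.6 uM human TRb LBD, 1 uM T3, 5% DMSO; compound exposure 5 h at ambient temperature.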
RECQ1 conf: Confirmation qHTS Assay for Inhibitors of RecQ-Like Dna Helicase 1 (RECQ1); hit rate 28% among 610; RECQ1 helicase DNA unwinding, fluorescence; shares compounds with RECQ1 inh-1; Potency, µM (titrated, usually from 229 µM), most hits filed as inhibitors; also: nearly all actives have a fitted effect of over 45% in size
RECQ1 ADP FP: Counterscreen for RECQ1 Inhibitors: ADP Fluorescence Polarization Displacement Assay | hit rate 27% among 530 | Potency, µM (titrated, usually from 228 µM), actives largely listed as inhibitors | shares compounds with RECQ1 inh-1 | ADP fluorescence polarization displacement counterscreen; also: nearly all actives have a fitted effect of over 45% in size
RECQ1 inh-2: Confirmation qHTS Assay for Inhibitors of RecQ-Like Dna Helicase 1 (RECQ1) - Round 2 Cherry Picks; shares compounds with RECQ1 inh-1; recombinant RECQ1 DNA unwinding, red fluorescence; Potency, µM (series often up to 119 µM), most hits filed as inhibitors; hit rate 15% among 1,100; AID 504841, 2011; also: nearly all actives have a fitted effect of over 50% in size
A number is an active result; . = inactive; ? = inconclusive; / = no result shown; [ ] = dose if it differs, or a comment. This is a sample that favours compounds with a hit; in the whole collection about 0.71% have one here. Unless noted, calls follow the shape of the dose curve; as a rule, active = well fitted curve in the direction sought with a large enough effect; inconclusive = small, poorly fitted or top-dose-only effect, or another doubt; inactive = no such curve, though single readings can be large; an effect the other way counts as inactive or inconclusive.

SMILES	BLM helicase inh	ERG Ets-DNA blk	RGS12 GoLoco inh	RECQ1 inh-1	TRb SRC2 PPI	TexasRed fluor	RECQ1 inh-2	others
CC(C)CC(=O)N(Cc1ccccc1)S(=O)(=O)c1ccc2c(c1)oc(=O)n2C	.	.	/	/	.	.	/
Cc1ccc(C)c(-n2c(SCC(=O)NC(C(=O)O)C(C)C)nnc2-c2cccc(Cl)c2)c1 (configuration not stated)	.	.	.	.	.	.	/	RECQ1 conf=.;RECQ1 ADP FP=.
O=C(NCc1cccc(F)c1)C1CCN(c2nc3ccccc3nc2C(F)(F)F)CC1	.	.	/	/	.	.	/
Cc1cccc(N=C2NC(=O)/C(=C/C=C/c3ccco3)S2)c1C	?	.	.	.	.	.	/
Cc1c(C2=CCN(S(=O)(=O)c3ccc(Br)cc3)CC2)c2ccccc2n1C	.	.	.	35µM	?	28µM[fluorescent]	45µM	RECQ1 conf=50µM
CC(C)(C)[C@H]1C=C(C(=O)O)O[C@@H](OCc2ccc(CO)cc2)C1	/	.	/	/	/	/	/
CCCCn1c(CCC(=O)O)nc2cc(S(=O)(=O)N(CC)CC)ccc21	.	.	.	.	.	?	/	RECQ1 conf=89.1µM;RECQ1 ADP FP=.
COc1ccccc1-c1nccc(NCc2cnc(C)cn2)n1	.	/	.	.	.	.	/
CCCOc1ccc(C2c3c(oc4ccccc4c3=O)C(=O)N2c2nc(C)c(C(=O)OCC)s2)cc1 (configuration not stated)	.	.	/	/	.	.	/
O=C(Nc1ccc(N2CCOCC2)cc1)c1ccc2nc(-c3ccco3)c(-c3ccco3)nc2c1	.	?	.	.	.	.	/
CCCCCCC(C)(C)S	/	/	/	/	.	.	/
N#Cc1nc(NCCO)nc(Nc2ccccc2)n1	.	/	/	.	/	/	/
COc1ccccc1-n1cnnc1SCC(=O)c1cc(C)n(Cc2cccs2)c1C	.	.	.	?	.	.	.
CC(=O)OCOC(c1ccc2ccccc2c1)P(=O)(OCOC(C)=O)OCOC(C)=O (configuration not stated)	/	/	.	.	.	.	/
CC1CCCC(C(=O)O)N1C(=O)CCSSCCC(=O)N1C(C)CCCC1C(=O)O (configuration not stated)	.	.	.	.	.	.	/	RECQ1 conf=.;RECQ1 ADP FP=.
O=C(O)c1ccc(C(=O)O)c(C(=O)O)c1	/	/	/	/	.	.	/
O=C(O)CCCCCNC(=O)CCn1cnc2ccccc2c1=O	.	.	.	.	.	.	/	RECQ1 conf=.;RECQ1 ADP FP=.
O=[N+]([O-])c1cc(S(=O)(=O)C(F)(F)F)ccc1N1CCN(c2ccccc2)CC1	.	.	.	?	.	.	.
CC1=Nc2cc(C(=O)O)ccc2Sc2ccc(Br)cc21	.	.	.	0.316µM	.	.	.	RECQ1 conf=100µM;RECQ1 ADP FP=.
CCOC(=O)c1ccc(NC(=O)Cc2ccc(-n3c(CC)nc4cccnc43)cc2)cc1	.	.	/	/	.	.	/
CCCCCCCCCCCCCC[C@@H](O)[C@@H](O)[C@@H](N)CO	.	/	/	.	.	.	/
CNCC(=O)NC(CCCN=C(N)N)C(=O)NC(C(=O)NC(Cc1ccc(O)cc1)C(=O)NC(C(=O)NC(Cc1cnc[nH]1)C(=O)N1CCCC1C(=O)NC(C)C(=O)O)C(C)C)C(C)C (configuration not stated)	.	/	/	/	/	/	/
CCN(c1ccc(OC)cc1)S(=O)(=O)c1ccc2c(c1)CCN2C(=O)CCC(=O)O	.	.	.	.	.	.	/	RECQ1 conf=.;RECQ1 ADP FP=.
Cc1c(Cl)cnc(NC(=O)COC(=O)c2ccc([N+](=O)[O-])s2)c1Cl	.	.	.	28µM	.	.	10µM
COc1cc([C@@H]2OC[C@@H]3[C@H]2CO[C@@H]3c2ccc3c(c2)OCO3)ccc1O	/	.	/	/	/	/	/
SMILES	BLM helicase inh	ERG Ets-DNA blk	RGS12 GoLoco inh	RECQ1 inh-1	TRb SRC2 PPI	TexasRed fluor	RECQ1 inh-2	others
O=C1CCCC2=C1C(c1ccc(O)c(O)c1)c1c(ccc3ncccc13)N2 (configuration not stated)	.	.	.	11µM	.	.	?	RECQ1 conf=?;RECQ1 ADP FP=?
c1cc(-c2noc(CCC3CCCC3)n2)ccn1	.	.	.	?	.	.	.
O=C(O)CSc1nnc(Cn2c(=O)sc3ccccc32)n1-c1cccc(Cl)c1	.	.	.	.	.	.	/	RECQ1 conf=.;RECQ1 ADP FP=.
COc1ccc(/C=C2/SC(=S)N(NS(=O)(=O)c3ccccc3)C2=O)cc1	.	.	/	/	/	/	/
O=c1cnc2cncnc2n1Cc1ccccc1Cl	.	/	.	.	/	/	/
CCN1CCN(C(=O)c2sc3ncnc(N4CCc5ccccc5C4)c3c2C)CC1	.	.	.	28µM	.	.	.
N#C/C=C(/N)c1ccc(Br)cc1	.	.	.	?	.	.	.
Cc1ccc2ccccc2[n+]1CCCS(=O)(=O)[O-]	.	.	.	.	.	.	/
CCOC(=O)c1cc(-c2ccc(OC)cc2)nn1-c1ccccc1C(=O)O	.	.	.	7.9µM	.	.	?	RECQ1 conf=?;RECQ1 ADP FP=.
C=CCN1C(=O)CS/C1=N\S(=O)(=O)c1ccc(Cl)cc1	.	/	.	?	.	.	.
CNc1ccc(/C=C(\CCC(=O)O)c2nc3ccccc3s2)cc1[N+](=O)[O-]	.	.	.	35µM	.	.	32µM
CCN(c1ccc(C)c(C)c1)S(=O)(=O)c1ccc2c(c1)CCN2C(=O)CCC(=O)O	.	.	.	.	.	.	/	RECQ1 conf=.;RECQ1 ADP FP=.
